Drawing on PubChem BioAssay AID590 (National Center for Advancing Translational Sciences (NCATS), 2007), this text covers max dye-equivalent concentration for 55 molecules.

Molecules are shown by their SMILES. About 6,500 (11%) of roughly 59,000 compounds were called active. Not shown: some 15% with an inconclusive outcome. Cut-off read from the data, not from the text of the source: active = max dye-equivalent concentration above about 10 nM; inconclusive = mostly about 1.1 nM to 9.6 nM; inactive = weaker than that. Only a selection was taken, and actives are over-represented in it overall.

This assay in a line: qHTS Assay for Spectroscopic Profiling in A350 Spectral Region. The note with it: Compound autofluorescence, 340/450 nm, Alexa 350 dye-equivalents; hits give high values. The source says: NIH Molecular Libraries Screening Centers Network [MLSCN]
NIH Chemical Genomics Center [NCGC]
Occasionally, the artifactual effect may originate from the compounds own spectral or other biophysical properties which generally tend to track its assay concentration. Pre-screening/profiling the library with respect to the compounds spectral properties should help one exclude false positives early on. While the most informative fluorescent profiling data set is obtained by performing a full excitation and emission scan of each well by using a monochromator-based plate reader, such an approach is practical only on a very limited scale as scanning each well requires long time. An alternative approach, applied here, is to perform plate reader scans using selected excitation and emission wavelength pairs to generate a multidimensional relational database that correlates compound concentration and the respective relative fluorescence intensity at a given wavelength set. A standard curve of Alexa 350 (A 350) present on each plate as six-point concentration series, was used to compute a normalized fluorescence response, termed dye-equivalent concentration, for each compound at each concentration.
NCGC Assay Protocol Summary:
100 mM Tris buffer, pH 8.0
The wells in columns 1 through 4 of a Kalypsys polypropylene 1536-well compound plate were filled with standard solutions of fluorophore corresponding to the spectral region of interest. Solutions of A 350 were placed in the following wells: I1, J1: 3 mM, I2, J2: 300 uM, I3, J3: 30 uM, I4, J4: zero (DMSO), K1, L1: 3 uM, K2, L2: […], K3, L3: 300 nM, K4, L4: zero (DMSO).
Six uL of buffer were dispensed to 1536-well Greiner black plates. Compounds and dye standards (23 nL) were transferred via Kalypsys PinTool. The plates were incubated for 15 min at room temperature, and then read on ViewLux (Perkin-Elmer) High-throughput CCD imager using 340 nm and 450 nm excitation and emission filter set.
Keywords: NIH Roadmap, MLSCN, MLI, MLSMR, qHTS, NCGC, A350, A-350, Fluorescent Profiling.
(In general: qHTS replaces the single test concentration by a dilution series.)
On to `CCn1c(=N)c(S(=O)(=O)c2ccc(F)cc2)cc2c(=O)n3ccccc3nc21`, for which the max dye-equivalent concentration was 780 nM (active).

Regarding `O=C(Nc1ncccn1)c1cccs1`, the max dye-equivalent concentration entry was “inactive”.

Regarding `O=C(c1cccnc1NCc1ccccc1)N1CCOCC1`, the max dye-equivalent concentration result was “inactive”.

On to `CCCc1cc(=O)n2[nH]c(SCc3ccccc3)nc2n1`, for which the max dye-equivalent concentration entry is “inactive”.

As for `O=C(NC1CCCCC1)n1c(=O)oc2cc(S(=O)(=O)N3CCCCC3)ccc21`, the max dye-equivalent concentration result was “inactive”.

As to `COc1ccc(CCn2c(=N)c(C(=O)NCc3ccco3)cc3c(=O)n4cccc(C)c4nc32)cc1`, the max dye-equivalent concentration was 15 nM (active).

`COc1ccc(OCC(=O)OCC(=O)Nc2ccc(S(=O)(=O)N3CCCCC3)cc2)cc1`: the max dye-equivalent concentration entry was “inactive”.

As to `CCOC(=O)NCc1ccc2c(c1)OCO2`, the max dye-equivalent concentration entry was “inactive”.

As for `CCOC(=O)c1c(C)[nH]c(C(=O)COc2ccc3c(c2)OCO3)c1C`, the max dye-equivalent concentration result is “inactive”.

On to `COc1cccc(N(C(=O)c2ccn[nH]2)C2(C(=O)Nc3c(C)cccc3C)CCCCC2)c1`, for which the max dye-equivalent concentration entry is “inactive”.

Consider `Cc1cc(=O)[nH]c(SCC(=O)N2c3ccccc3CC2C)n1` (stereo not given), for which the max dye-equivalent concentration result is “inactive”.

In the case of `COc1c(O)cccc1-c1nnn(CCC(=O)OCC(=O)c2ccccc2)n1`, the max dye-equivalent concentration result is “inactive”.

For the molecule `O=C(NCCCCO)C(F)(F)C(F)(F)C(F)(F)C(=O)NCCCCO`, the max dye-equivalent concentration result is “inactive”.

`COc1ccc(Cn2c(=O)sc3ccccc32)cc1OC`: the max dye-equivalent concentration result was “inactive”.

Consider `COc1ccc(OC)c(NC(=O)CCN2CCC(C)CC2)c1`, for which the max dye-equivalent concentration result is “inactive”.

With `Cc1ccc2c(c1)c1ncnc(N3CCc4ccccc4C3)c1n2C`, the max dye-equivalent concentration was 140 nM (active).

Regarding `CC1(C)CC(=O)C(C2=NC(C)(C)Cc3ccccc32)=C(O)C1`, the max dye-equivalent concentration entry was “inactive”.

As for `Cc1c(C)c2c(c(C)c1O)CC[C@@](C)(CN1CCN(c3cc(N4CCCC4)nc(N4CCCC4)n3)CC1)O2`, the max dye-equivalent concentration is 11 nM (active).

As for `CC(=O)Nc1ccc(-c2nn3c(C)nnc3s2)cc1C`, the max dye-equivalent concentration result was “inactive”.

Consider `CC(C)NS(=O)(=O)c1ccc(OCC(=O)Nc2ccc3c(c2)OCCO3)cc1`, for which the max dye-equivalent concentration entry is “inactive”.

Consider `CCOc1ccc(-c2nnn(CC(=O)N3CCN(c4ccc(OC)cc4)CC3)n2)cc1OCC`, for which the max dye-equivalent concentration result was “inactive”.

As for `Cn1nnc(NC(=O)CSc2ncn[nH]2)n1`, the max dye-equivalent concentration entry was “inactive”.

`CCOC(=O)c1[nH]cnc1C(=O)NC1CCCCC1`: the max dye-equivalent concentration entry was “inactive”.

On to `COc1ccc(OCCCC(=O)Nc2nnc(C3CCCO3)s2)cc1` (stereo not given), for which the max dye-equivalent concentration entry was “inactive”.

`CCc1nnc(NC(=O)c2ccc(S(=O)(=O)NC3CCCCC3)cc2)s1`: the max dye-equivalent concentration entry was “inactive”.

Take `CCCCNc1nc2ccccc2nc1NS(=O)(=O)c1cccs1`: the max dye-equivalent concentration was 61 nM (active).

In the case of `CCOc1ccccc1-n1c(SCC(=O)N2CCCC2)nnc1-c1ccoc1C`, the max dye-equivalent concentration entry is “inactive”.

Regarding `COC(=O)Cn1cc(C(=O)c2cccs2)c2ccccc21`, the max dye-equivalent concentration entry was “inactive”.

With `O=C(Cn1ccc(=O)[nH]c1=O)Nc1ccc(C(=O)O)c(O)c1`, the max dye-equivalent concentration result was “inactive”.

Consider `O=C(Nc1cccc(NC(=O)N2CCN(c3ccccc3)CC2)c1)N1CCN(c2ccccc2)CC1`, for which the max dye-equivalent concentration entry is “inactive”.

Regarding `COCCNc1ncnc2ccc(-c3ccccc3CN(C)C)cc12`, the max dye-equivalent concentration entry was “inactive”.

Take `O=C(COc1ccccc1F)NC1CC1`: the max dye-equivalent concentration result is “inactive”.

Consider `COc1cccc(Oc2ccc(N)cc2)c1`, for which the max dye-equivalent concentration result is “inactive”.

For `O=C(Cn1c(-c2ccccn2)nc2ccccc21)NCCN1CCOCC1`, the max dye-equivalent concentration result was “inactive”.

On to `O=C(c1cccs1)N1CCCC(c2nc(-c3ccc(F)cc3)no2)C1` (stereo not given), for which the max dye-equivalent concentration result is “inactive”.

For the molecule `C/C(N)=C(\C#N)C(=O)NCCc1ccccn1`, the max dye-equivalent concentration was 12 nM (active).

With `O=C(c1csnn1)N1CCC2(CC1)CN(c1ncccn1)C2`, the max dye-equivalent concentration result was “inactive”.

On to `Brc1ccc(Nc2c3c(nc4ncnn24)CCC3)cc1`, for which the max dye-equivalent concentration entry was “inactive”.

As for `O=C(O)CN(Cc1ccco1)S(=O)(=O)c1ccc(F)cc1`, the max dye-equivalent concentration result is “inactive”.

Turning to `CC(C)C(c1nnnn1Cc1ccccc1)N1CCC(C(N)=O)CC1` (stereo not given), the max dye-equivalent concentration result is “inactive”.

With `Cc1ccc(-n2ncc3c2ncn2nc(-c4ccco4)nc32)c(C)c1`, the max dye-equivalent concentration entry was “inactive”.

On to `O=C(Nc1nsc(-c2ccccc2)n1)c1ccncc1`, for which the max dye-equivalent concentration result was “inactive”.

Turning to `Cc1cc(C)cc(NC(=O)N2CCC(NC(=O)c3ccc(F)cc3)CC2)c1`, the max dye-equivalent concentration entry was “inactive”.

Regarding `CCCCC(=O)Nc1ccc(C(=O)NCCCn2ccnc2)cc1`, the max dye-equivalent concentration entry was “inactive”.

Regarding `CC(C)OC(=O)c1cc(NC(=O)C2C3CCC(O3)C2C(=O)O)cc(C(=O)OC(C)C)c1` (stereo not given), the max dye-equivalent concentration is 13 nM (active).

As for `Cc1ccc(NC(=O)C2CC(c3ccc(F)cc3)=NO2)cc1` (stereo not given), the max dye-equivalent concentration result was “inactive”.

`COc1cc(C2C(C#N)=C(C)NC3=C2C(=O)CC(C)(C)C3)ccc1O` (stereo not given): the max dye-equivalent concentration is 17 nM (active).

Consider `COc1ccc(C(=O)CSc2nnc(COc3ccccc3)n2Cc2ccco2)cc1`, for which the max dye-equivalent concentration entry is “inactive”.

`C=C(Br)Cn1c(CCCC)nc2ccccc21`: the max dye-equivalent concentration result was “inactive”.

With `C[N+](C)(CCCCCC[N+](C)(C)CCCN1C(=O)c2cccc3cccc(c23)C1=O)CCCN1C(=O)c2cccc3cccc(c23)C1=O`, the max dye-equivalent concentration was 260 nM (active).

As to `O=C(CN1CCN(c2ccc(F)cc2)CC1)Nc1cccc(C(F)(F)F)c1`, the max dye-equivalent concentration entry was “inactive”.

As for `O=C(COc1ccc(F)cc1)N(CC1=CCS(=O)(=O)C1)c1ccccc1`, the max dye-equivalent concentration entry is “inactive”.

As to `O=C1c2cccc3cccc(c23)N1CN1CCN(c2ccccn2)CC1`, the max dye-equivalent concentration is 16 nM (active).

With `CC(C)c1nc(-c2ccccn2)no1`, the max dye-equivalent concentration entry is “inactive”.

In the case of `Cc1ccc(S(=O)(=O)N2CCC(C(=O)N[C@@H](C)C(=O)NCc3ccccc3)CC2)cc1`, the max dye-equivalent concentration entry was “inactive”.
